Experimental findings from PMC7819943, “Rice protein-binding microarrays: a tool to detect cis-acting elements near promoter regions in rice” are described below.

The full ranking holds about 68,000 sequences; the median of “fluorescence intensity (a.u.)” is about 9,100, and the highest 2% start at about 16,000. The list comes from a sample in which the highest values are over-represented; it also holds similar and randomly drawn sequences.

Sequence of OsWRKY34 (Q0JBA9 entry or part of it): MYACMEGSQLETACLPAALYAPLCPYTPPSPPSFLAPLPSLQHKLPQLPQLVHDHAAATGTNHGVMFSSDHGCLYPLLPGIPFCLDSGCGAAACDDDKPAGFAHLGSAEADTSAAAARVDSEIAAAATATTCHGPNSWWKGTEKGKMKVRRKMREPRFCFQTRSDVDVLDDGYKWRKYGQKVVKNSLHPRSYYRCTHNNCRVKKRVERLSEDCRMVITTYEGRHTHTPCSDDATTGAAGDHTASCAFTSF

The test addresses OsWRKY34 (Oryza sativa, UniProt Q0JBA9 1-250). In words: protein-binding microarray (RPBM); PBS, 2% BSA, 51.3 ng/ul salmon testes DNA, 50 uM zinc acetate, 200 nM TF, 25 C, 1 h; high values mean tight binding. The note with it: protein: recombinant; tags: N-terminal polyhistidine and DsRed monomer fusion (pET32a); label: CyDye5-dUTP incorporated in the synthesized complementary strand; 3' TTTTT single-stranded linker to array surface; dsDNA, one strand shown. The procedure, abridged: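 An Axon 4000B scanner gave the binding signal as per-feature fluorescence intensity in arbitrary units. This followed washing of a custom Agilent array that had been incubated for 1 h at 25 °C with 200 nM protein in PBS, 2% BSA, salmon testes DNA and 50 µM zinc acetate. The proteins were transcription factors fused at the N-terminus to polyhistidine and DsRed, expressed in E. coli BL21-CodonPlus and purified on Ni–NTA.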
“ATATATCCATGCGAACTTCGCTCCAATAGTGAATTTTATCCGGAGTCACCTAGTGCAG”: the binding signal is 8900 fluorescence intensity (a.u.). In the case of “TGATTGCCTTCTCGATTTTGTTTGTCATTGCGTCTTTGCACGGAGTCACCTAGTGCAG” it was 8190 fluorescence intensity (a.u.).

For the sequence “ACTGCTAATTCGTCTATTTTGTACCACTTTCTCTATTTTTCGGAGTCACCTAGTGCAG”, the binding signal was 16500 fluorescence intensity (a.u.).

“GTTTTACTAGTGAATTTTCTTTTCTTTGCTTCGTTTAATGCGGAGTCACCTAGTGCAG”: the binding signal was 8930 fluorescence intensity (a.u.). “TCCATTGACACCGGCACACGCACACGCACACCCGCACCGCCGGAGTCACCTAGTGCAG”: the binding signal was 8960 fluorescence intensity (a.u.). Regarding “TGGTTGAATTCTGGTTCGGGTATCCTCAATTTCGGGGTTTCGGAGTCACCTAGTGCAG”, the binding signal was 17700 fluorescence intensity (a.u.). With “CTTTTCCATTTCCATGCATTCTTTGATCATCAAGTGATCACGGAGTCACCTAGTGCAG”, the binding signal was 12100 fluorescence intensity (a.u.). As for “CTATCTTTTTCTCCATCTTTCTCTGTCCGTCCATTCACCCCGGAGTCACCTAGTGCAG”, the binding signal was 8690 fluorescence intensity (a.u.). In the case of “TCCTGTGTTTTGCAATCCTCTGTTTTTACACTTGCATTCCCGGAGTCACCTAGTGCAG” it was 10400 fluorescence intensity (a.u.). As to “GGGGAGGCGGGTGGGGTTGAGGAGGTCGGTGGCCTCGGCGCGGAGTCACCTAGTGCAG”, the binding signal is 12300 fluorescence intensity (a.u.). For “CGGCGGCGGAGGAGGAGGAGGAGGAGGGCGCGGGGCGGCGCGGAGTCACCTAGTGCAG”, the binding signal was 21700 fluorescence intensity (a.u.). For “AATGTATGACGCCGTTGACTTTTTAACAAATATTTGACATCGGAGTCACCTAGTGCAG”, the binding signal is 20300 fluorescence intensity (a.u.). Next, “AAGTTTTTGGGTAGTGCTTTTGCGCGCTTTCTCTTGGCTGCGGAGTCACCTAGTGCAG”: 8150 fluorescence intensity (a.u.); “ATTGGGTTCTTGGAGCTGTTGGATTGGGTTTTTTTGGGAGCGGAGTCACCTAGTGCAG”: 9180 fluorescence intensity (a.u.). Next, “TGAAGGGCGGGAGGGGCGTTGCGCGGGAGTGGCCGCGCGGCGGAGTCACCTAGTGCAG”: 8670 fluorescence intensity (a.u.); “CACTATTCACGTTTAACGTTTGACCGTTCTTCTTATTTGACGGAGTCACCTAGTGCAG”: 10300 fluorescence intensity (a.u.); “TATCTCTCTCCCGCTGACAACCCGGTCACACCGAACCAACCGGAGTCACCTAGTGCAG”: 8990 fluorescence intensity (a.u.). Take “TGCTTGTTCCGGTTCCTTCCCAACCCTTTTGCAAGAACACCGGAGTCACCTAGTGCAG”: the binding signal was 9120 fluorescence intensity (a.u.). “TGCGCTCATGGCCATCCATTTTCTTCTTCTTCTTTTTTTTCGGAGTCACCTAGTGCAG”: the binding signal is 10300 fluorescence intensity (a.u.). Take “GGGATGGGGAAGGTCAGAGCCAATATGATCTGGTAACTCTCGGAGTCACCTAGTGCAG”: the binding signal was 9510 fluorescence intensity (a.u.). In the case of “CGGTGTCGGATTTTTGGTTGGTTGACGGGGTTTGTGAGGTCGGAGTCACCTAGTGCAG”, the binding signal was 17500 fluorescence intensity (a.u.). On to “AATATGTACTACTTCCGTTTCAGGTTATAAGACTTTCTAGCGGAGTCACCTAGTGCAG”, for which the binding signal is 8400 fluorescence intensity (a.u.). With “TCTCTCTCTCTCTCCTCTGCATCCGCGCGCATTGCTCGATCGGAGTCACCTAGTGCAG”, the binding signal was 9000 fluorescence intensity (a.u.). “TTTTTTTATTTTTTTTGAAATATTTTTTGTTGGGTTTTTTCGGAGTCACCTAGTGCAG”: the binding signal is 13100 fluorescence intensity (a.u.).

Regarding “GATTTTGACTTTTTACTTGCACTGTTTGACCATTCATATTCGGAGTCACCTAGTGCAG”, the binding signal is 16300 fluorescence intensity (a.u.). “ATCACATCTTAACATTTCATTCTCTGCTCAAAGATTCGATCGGAGTCACCTAGTGCAG”: the binding signal is 8620 fluorescence intensity (a.u.). With “CTGTCGTGTTTCCTCTGATTAGTTCATACAGCATCTGTTACGGAGTCACCTAGTGCAG”, the binding signal was 17600 fluorescence intensity (a.u.). “ACTTTTTAAAACATGTTTGACCGTTCATCTTATTTAAAAACGGAGTCACCTAGTGCAG”: the binding signal was 8690 fluorescence intensity (a.u.).

As for “TTTAAAAGTCAACGGCGTCAGAGGGAGTATATATTTTAGCCGGAGTCACCTAGTGCAG”, the binding signal is 9840 fluorescence intensity (a.u.).

As for “CGCGGGTGGTCTGGTCTCTCTCTCGTATCGTATCGTATCACGGAGTCACCTAGTGCAG”, the binding signal is 16700 fluorescence intensity (a.u.). Regarding “GCTAGTTGTAATATACACATAATTGTTGCTTCATTTCAACCGGAGTCACCTAGTGCAG”, the binding signal was 9790 fluorescence intensity (a.u.). Turning to “TGCACCTGGCCGCGTTGACCGTTCGAAATGTATATATTCCCGGAGTCACCTAGTGCAG”, the binding signal is 19600 fluorescence intensity (a.u.).

For “TGCTCTCTCTCGTGTGGTCTGGTCCGCGCGCTCGTGTATACGGAGTCACCTAGTGCAG”, the binding signal is 9150 fluorescence intensity (a.u.). On to “CAAATTTGGTATTTCTCTCTGCTCACTCCATCCCTCAACTCGGAGTCACCTAGTGCAG”, for which the binding signal was 8830 fluorescence intensity (a.u.). Next, “TCAACCATAATCACTAGTGTCACAAACACCTTGAAATTCACGGAGTCACCTAGTGCAG”: 8120 fluorescence intensity (a.u.); “CCGTTTTTTAATAGATAACGCTGTTGACTTTTTCTTATATCGGAGTCACCTAGTGCAG”: 11200 fluorescence intensity (a.u.); “CAGCAGTGTGTGTAAGAGGAGAGAGAAGCAGTGCCCTTTACGGAGTCACCTAGTGCAG”: 8530 fluorescence intensity (a.u.). On to “GGGGATTTTTGTACGCTCACGGCATTTTTTTTGTCAGCGACGGAGTCACCTAGTGCAG”, for which the binding signal is 17500 fluorescence intensity (a.u.). For the sequence “CTGTTGGTCAATCGCCGAACTTACCGCCGCGCCGGCCATGCGGAGTCACCTAGTGCAG”, the binding signal is 9410 fluorescence intensity (a.u.). In the case of “CCCAGTTTTATTTCTGCAGTTCATTTTATGAGAGCATTCTCGGAGTCACCTAGTGCAG”, the binding signal is 8120 fluorescence intensity (a.u.). Consider “ACCATCTCTCTCTCTCTCTCTGCATGCATATCTTCTCCTCCGGAGTCACCTAGTGCAG”, for which the binding signal was 14300 fluorescence intensity (a.u.).

As for “CTACGATCAGAAACAGCGGGGCGGGTTGGGAGGGAGTCCACGGAGTCACCTAGTGCAG”, the binding signal is 15800 fluorescence intensity (a.u.). On to “TATATATATATATATATATATATATATGTGTGTGTGTGTTCGGAGTCACCTAGTGCAG”, for which the binding signal was 14600 fluorescence intensity (a.u.).

Turning to “GAAGCTTCCTCGTCGTCCTTTGTTGGGTTGGGTTGGGTTGCGGAGTCACCTAGTGCAG”, the binding signal is 21000 fluorescence intensity (a.u.). In the case of “ATCCGAGCATCTCGCCTCGCCCCGCCCCGCCCCGATCGATCGGAGTCACCTAGTGCAG” it was 9480 fluorescence intensity (a.u.).
